HP1b binding inh: HTS for Inhibitors of HP1-beta Chromodomain Interactions with Methylated Histone Tails | AlphaScreen HP1-beta / biotin-H3K9me3 peptide binding | 390,000 compounds, 0.56% hits | Chromobox protein homolog 1 (Homo sapiens), P83916 | Potency, µM (titrated, usually from 114 µM), hits mostly inhibitors; note: nearly all actives have a fitted effect of over 70% in size
Target sequence (P83916 whole entry, looked up): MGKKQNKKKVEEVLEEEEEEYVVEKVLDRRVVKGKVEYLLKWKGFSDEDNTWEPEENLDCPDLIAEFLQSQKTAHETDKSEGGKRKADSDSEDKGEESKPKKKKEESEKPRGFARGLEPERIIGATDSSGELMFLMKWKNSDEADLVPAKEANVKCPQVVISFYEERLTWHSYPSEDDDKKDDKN
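HP1-beta protein (50 nM final) preincubated 30 min at room temperature with biotinylated H3(1-18)K9me3 peptide (50 nM) in PBS pH 7.4, 0.01% Tween-20, then compound added for 30 min. AlphaScreen streptavidin donor/nickel chelate acceptor beads (10 ug/mL final), 30 min dark, luminescence read.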
G9a block: qHTS Assay for Inhibitors of Histone Lysine Methyltransferase G9a; G9a H3K9 monomethylation, AlphaScreen, 2 h; Histone-lysine N-methyltransferase EHMT2 (Homo sapiens), Q96KQ7; 350,000 compounds, 8.8% hits; Potency, µM (top dose mostly 102 µM), actives largely listed as inhibitors; note: nearly all actives have a fitted effect of over 75% in size
Target sequence (Q96KQ7 913-1193 limits assumed): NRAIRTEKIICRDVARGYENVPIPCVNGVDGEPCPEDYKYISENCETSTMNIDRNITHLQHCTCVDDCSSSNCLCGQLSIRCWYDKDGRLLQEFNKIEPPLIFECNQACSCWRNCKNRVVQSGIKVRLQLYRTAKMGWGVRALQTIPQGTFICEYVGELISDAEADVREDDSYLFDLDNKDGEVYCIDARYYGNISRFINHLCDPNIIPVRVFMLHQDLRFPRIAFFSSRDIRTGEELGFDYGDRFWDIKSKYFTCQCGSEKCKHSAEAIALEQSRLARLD
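Using a bead-based AlphaScreen, monomethylated H3K9 product from 2 h room-temperature reactions (G9a 20 nM, peptide 500 nM, SAM 20 uM) was detected with 0.5 ug/mL rabbit anti-H3K9me1 antibody.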
BAZ2B block: qHTS Assay for Inhibitors of BAZ2B. Bromodomain adjacent to zinc finger domain protein 2B (Homo sapiens), Q9UIF8. AlphaScreen BAZ2B-H3K14Ac peptide displacement. Potency, µM (doses to about 114 µM), most hits filed as inhibitors. 360,000 compounds, 4.4% hits. AID 504333, 2011; note: nearly all actives have a fitted effect of over 60% in size
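AlphaScreen displacement: compounds (up to 110uM) incubated 30 min at room temperature with a preformed 50 nM BAZ2B/50 nM biotinylated H3K14Ac peptide complex in PBS pH 7.4 with Tween-20. Donor and acceptor beads at 10 ug/mL final added, 20 min light-protected before reading.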
L3MBTL1 inh: qHTS Assay for the Inhibitors of L3MBTL1; Lethal(3)malignant brain tumor-like protein 1 (Homo sapiens), Q9Y468; AlphaScreen L3MBTL1–H3K9me1 peptide binding; Potency, µM (top dose mostly 57.1 µM), most hits filed as inhibitors; 230,000 compounds, 0.66% hits; AID 485360, 2010; note: nearly all actives have a fitted effect of over 60% in size
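L3MBTL1 50 nM + b-AHA-H3(1-15)K9me1 75 nM, 30 min RT; compound added, 30 min RT; streptavidin donor/Ni-chelate acceptor beads 10 ug/mL each final, 30 min RT dark; AlphaScreen read.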
JMJD2A Tudor: qHTS Assay for Inhibitors of JMJD2A-Tudor Domain; Lysine-specific demethylase 4A (Homo sapiens), O75164; 390,000 compounds, 4.4% hits; Potency, µM (doses to about 114 µM), most hits filed as inhibitors; AlphaScreen JMJD2A-Tudor / H3K4me3 peptide binding; AID 504339, 2011; note: nearly all actives have a fitted effect of over 50% in size
Numbers stand for hits; - = inactive; ? = inconclusive; . = no result given; [ ] = another dose, or the depositor's remark. Compounds with a hit are over-represented: about 11% of the library has one in this group of screens. Calls come from the whole dose curve; as a rule, active = well fitted inhibition curve with a large enough effect; inconclusive = small, poorly fitted or top-dose-only effect; inactive = no such curve, though single readings can be large or run the other way.

SMILES	HP1b binding inh	G9a block	BAZ2B block	L3MBTL1 inh	JMJD2A Tudor
Brc1cccc(CN2CCCCCC2)c1	?	25µM	?	-	20µM
O=[N+]([O-])c1ccccc1S(=O)(=O)N1CCN(c2nc(-c3ccccc3)nc3ccccc23)CC1	-	.	.	.	-
Cc1cccc(C)c1C(=O)N[C@@H](Cc1ccccc1)C(=O)O	-	-	-	?	-
COc1ccc(S(=O)(=O)/N=C2/NC(=O)/C(=C\c3ccco3)S2)cc1	-	8.91µM	?	?	-
O=[N+]([O-])c1ccc(O)c(/C=N/Nc2ccccn2)c1	-	-	4.47µM	12.6µM	?
CCc1ccccc1NC(=O)Cn1c(=O)nc(-c2ccccc2)c2ccccc21	-	-	-	.	-
COc1ccc(C(=O)NC(=S)N2CCOCC2)cc1Br	-	20µM	-	.	-
O=C(CCCCCNC(=S)Nc1ccc(Cl)cc1)C[N+](=O)[O-]	?	?	-	-	-
Cc1ccc(N2C(=O)[C@@H]3C(c4cccnc4)=NO[C@@H]3C2=O)c(C)c1	-	?	-	-	-
O=C(CCCCCNC(=S)Nc1ccccc1)C[N+](=O)[O-]	-	44.7µM	-	-	-
Cc1c(/C(O)=C2/C(=O)C(=O)N(CCN3CCOCC3)C2c2ccccn2)cnn1-c1ccccc1 (stereo not given)	-	7.9µM	25µM	-	50µM
Cc1ccsc1C(=O)NNC(=O)c1ccncc1	-	-	-	-	-
CC1CCCN(C(=O)N2c3ccccc3Sc3ccccc32)C1 (stereo not given)	-	-	-	.	-
COc1ccc(C(=O)N(Cc2ccccc2)Cc2ccc(OC)c(COc3ccc(NC(C)=O)cc3)c2)cc1	-	.	.	.	?
Cc1ccc2cc(C(c3nnnn3C3CCCC3)N3CCN(c4ccc(F)cc4)CC3)c(=O)[nH]c2c1 (stereo not given)	-	11µM	-	-	-
Cc1ccc(S(=O)(=O)Nc2ccc(=O)n(Cc3ccc(Cl)c(Cl)c3)c2)cc1	?	?	-	-	?
COc1cc(Cl)c(C)cc1Nc1ncnc2c1nc1n2CCCC1	-	-	-	.	-
Cn1nnnc1SCC1=C(C(=O)O)N2C(=O)C(NC(=O)Cn3nc(C(F)F)cc3C3CC3)C2SC1 (stereo not given)	-	?	71µM	.	-
Cc1ccc(CSc2nc3cccnc3n2Cc2nc(-c3ccccc3F)oc2C)cc1	-	?	-	.	-
CCOC(=O)c1c(C)n(C)c2ccc(OC)c(NC(=O)CN3CCN(C(=O)c4ccco4)CC3)c12	-	31.6µM	-	-	-
Cn1c(Cc2ccccc2)n[nH]c1=S	-	10µM	-	-	28µM
CC(=O)Nc1ccc(SC[C@H](Cc2ccccc2)N2CC[C@@H](C(C)(C)C)CCC2=O)cc1	-	-[0.501 µM]	-	-	?
O=C(CCN1C(=O)c2ccccc2S1(=O)=O)N1CCN(c2cccc(Cl)c2)CC1	-	?	-	-	-
CN(C)c1ccc(O)c2c1C[C@H]1C[C@H]3[C@@H](N(C)C)C(=O)C(C(N)=O)=C(O)[C@]3(O)C(=O)C1=C2O	.	8.9µM	.	.	.
NC(=S)NNC(=O)c1cccc(Br)c1	.	?	-	.	.
SMILES	HP1b binding inh	G9a block	BAZ2B block	L3MBTL1 inh	JMJD2A Tudor
C=CCN(C(=O)CCC(=O)Nc1cc(C)on1)C(C(=O)NC1CCCC1)c1ccc(OC)cc1OC (stereo not given)	-	-	-	.	-
COc1ccc(NC(=O)Cn2c(=O)n(-c3ccc(CC(=O)NCc4ccco4)cc3)c(=O)c3ccccc32)cc1	-	-	.	-	-
COc1ccccc1NC(=O)CCNS(=O)(=O)c1ccc2[nH]c(=O)oc2c1	-	-	-	.	35.5µM
O=C(O)[C@H]1C(=CCO)O[C@H]2CC(=O)N12	.	-[2.33 µM]	.	.	.
COc1ccc(S(=O)(=O)Nc2cccc3c2O[C@H](CN(C)S(=O)(=O)c2ccccc2)[C@@H](C)CN([C@H](C)CO)C3=O)cc1	-	.	.	-	-
CCOC(=O)c1c(C)n(C(=O)c2ccco2)c(=O)n1C(=O)c1ccco1	-	56µM	-	-	-
O=c1c2ccccc2n(Cc2ccccc2Cl)c(=O)n1CCc1ccccc1	-	-	-	.	-
COc1ccc(O)c(C(=O)CC(=O)c2ccc(F)cc2)c1	?	79µM	?	.	?
COc1ccc(-n2ncc3c2CC(C)(C)CC3NC(=O)CN2CCOC2=O)cc1 (stereo not given)	-	-[0.501 µM]	-	.	-
CC(C)CC(=O)Nc1c(C(=O)N2CCN(c3ccccc3F)CC2)oc2ccccc12	-	-	?	.	?
COc1ccccc1N1CCN(S(=O)(=O)CCNC(=O)COc2ccc(C(C)C)cc2)CC1	-	-	-	.	-
CN1CCC2(CC1)N=C(c1ccc(F)cc1)C(=S)N2C(=O)c1ccc(C(C)(C)C)cc1	31.6µM	10µM	35.5µM	-	31.6µM
O=C(NCCSCc1ccc(Cl)cc1)C1CCN(S(=O)(=O)Cc2ccccc2)CC1	-	-	-	.	-
CCOc1ccccc1NCc1cc(=O)oc2cc(C)ccc12	-	44.7µM	-	.	?
CCNc1oc(COc2ccccc2F)nc1C#N	-	40µM	-	-	-
COc1ccc(-c2csc(NC(=O)CS(=O)(=O)c3ccccc3)n2)cc1	-	44.7µM	-	-	-
CCCNC(=O)c1ccccc1NC(=O)c1nsc2ccccc12	-	-	-	.	-
O=C(CCc1n[nH]c(=O)[nH]c1=O)N/N=C/c1ccco1	-	?	50.1µM	-	-
Cc1cccc2c(N)c3c(nc12)N(C)CC3	-	50.1µM	50.1µM	.	17.8µM
c1ccc2c(c1)nc(N1CCOCC1)c1ccccc12	-	-	-	-	-
COc1ccc(-n2nc(C(=O)N3CCC(C)CC3)c3c4ccccc4n(C)c3c2=O)cc1Cl	-	-	.	.	-
FC(F)(F)c1nc2cc3nc4ccccc4[nH]c3cc2n1	-	39.8µM	-	-	-
Cc1ccc(C(=O)C2=C(O)C(=O)N(Cc3ccco3)C2c2ccc(N(C)C)cc2)o1 (stereo not given)	-	.	35µM	.	?
CC(=O)N1c2ccccc2C(=O)C1N1CCN(c2ccccc2F)CC1 (stereo not given)	-	-	-	.	-
COc1ccc(Cl)cc1NC(=O)CSC1=Nc2ccccc2C2=NC(CC(=O)NCc3cccs3)C(=O)N12 (stereo not given)	-	-	-	.	-
SMILES	HP1b binding inh	G9a block	BAZ2B block	L3MBTL1 inh	JMJD2A Tudor
CCOC(=O)Cc1cc(=O)n2[nH]c(-c3ccc(Cl)cc3)cc2n1	-	-	-	.	-
Cc1cccc(OCC(=O)N2CCC(N3CCCCCC3)CC2)c1	?	?	?	-	3.2µM
Cc1cccc2sc(N(CCCN(C)C)C(=O)c3ccc4ncsc4c3)nc12	-	31.6µM	-	.	?
CCCc1c(O)nc(SC2CC(=O)N(c3ccc(C)c(Cl)c3)C2=O)[nH]c1=O (stereo not given)	.	.	.	.	-
O=C(O)c1cc(N/N=C/c2ccc(-c3ccccc3)cc2)ccc1Cl	-	-[0.501 µM]	?	.	32µM
CCOC(=O)c1ccc(C(=S)N2CCCC2)cc1	?	10µM	-	.	-

Screening data deposited in PubChem by National Center for Advancing Translational Sciences (NCATS).
